# GSTO1 inh – blocks human GSTO1 in RBBP9 counter-screen | 300,000 compounds, 1.1% hits | P78417 | recombinant GSTO1, activity-based probe fluorescence polarization | inhibition, % at 5.96 µM;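 active means inhibition above the campaign mean inhibition plus 3 SD, cut at about 35% in these data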;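 further: 0% = GSTO1-1 with DMSO and 100% = wells lacking GSTO1-1 enzyme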
# Target sequence (P78417 whole entry, looked up): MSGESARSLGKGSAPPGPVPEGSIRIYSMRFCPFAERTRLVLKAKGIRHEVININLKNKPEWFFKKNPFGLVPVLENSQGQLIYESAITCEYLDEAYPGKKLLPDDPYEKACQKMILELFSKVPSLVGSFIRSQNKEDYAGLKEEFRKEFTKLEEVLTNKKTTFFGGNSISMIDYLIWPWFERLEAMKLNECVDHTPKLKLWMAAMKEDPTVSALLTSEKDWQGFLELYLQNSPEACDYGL
# LYPLA2 counter – blocks human lysophospholipase 2, a PME1 counter-screen; O95372; recombinant LYPLA2, FP-Rh probe fluorescence polarization; inhibition, % at 5.9 µM; 320,000 compounds, 0.38% hits; AID 2177;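 active means inhibition above the screen-wide mean plus 3 SD, limit set per campaign, cut at about 26% in these data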;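 further: 0% = LYPLA2 with DMSO and 100% = wells lacking LYPLA2 enzyme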
# Target sequence (O95372 whole entry, looked up): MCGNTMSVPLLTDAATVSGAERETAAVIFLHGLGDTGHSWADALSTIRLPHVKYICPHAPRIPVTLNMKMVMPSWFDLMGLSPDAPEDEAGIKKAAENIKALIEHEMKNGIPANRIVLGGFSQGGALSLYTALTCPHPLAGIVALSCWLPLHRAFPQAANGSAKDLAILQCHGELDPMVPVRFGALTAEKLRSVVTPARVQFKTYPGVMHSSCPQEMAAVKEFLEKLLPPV
# PAD4 FP inh – blocks human protein arginine deiminase 4; Q9UM07; recombinant PAD4, RCA probe fluorescence polarization; inhibition, % at 6.36 µM; 330,000 compounds, 0.41% hits; AID 485272;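 active means percent inhibition above a cutoff equal to the mean of all tested compounds plus 3 SD, cut at about 15% in these data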;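 further: 0% = PAD4 with RCA probe and DMSO and 100% = probe without PAD4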
# LYPLA1 inh – blocks human lysophospholipase 1, a PME1 counter-screen | recombinant LYPLA1, FP-Rh probe fluorescence polarization | AID 2174 | 320,000 compounds, 0.16% hits | O75608 | inhibition, % at 5.9 µM;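 active means inhibition above the mean of all tested compounds plus 3 SD, set per campaign, cut at about 14% in these data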;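 further: inhibitors block serine hydrolase probe labeling of LYPLA1 so polarization falls; 0% = enzyme with DMSO and 100% = wells lacking LYPLA1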
# Fam108B counter – Fam108B inhibition, counter-screen for RBBP9 inhibitors. recombinant Fam108B, FP-Rh probe fluorescence polarization. inhibition, % at 9.51 µM. 300,000 compounds, 0.33% hits. AID 1947;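 active means inhibition above the screen mean inhibition plus 3 SD, computed separately per campaign, cut at about 18% in these data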;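 further: inhibitors lower polarization as less probe binds the enzyme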
# PME-1 inh – blocks human protein phosphatase methylesterase 1. Q9Y570. recombinant PME-1, FP-Rh probe fluorescence polarization. inhibition, % at 5.9 µM. 320,000 compounds, 0.53% hits. AID 2130;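 active means inhibition above the campaign mean of all compounds plus 3 SD, cut at about 26% in these data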;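 further: competitive labeling of PME-1 active site by serine hydrolase directed probe; 0% = PME-1 with DMSO and 100% = wells lacking PME-1 enzyme; inhibitors block probe labeling so polarization falls and inhibition rises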
# LYPLA2 confirm – LYPLA2 (human) inhibition, confirmation counter-screen. AID 2232. 1,100 compounds, 72% hits. shares compounds with LYPLA2 counter. inhibition, % at 5.9 µM. recombinant LYPLA2, FP-Rh probe fluorescence polarization;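 active means mean inhibition across replicates above the hit cutoff set in the primary screen, cut at about 26% in these data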;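 further: blocked labeling of the enzyme by serine hydrolase FP-Rh probe lowers polarization; 0% = enzyme with DMSO and 100% = wells lacking LYPLA2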
# LYPLA2 gel ABPP – blocks human acyl-protein thioesterase 2 in gel ABPP; inhibition, % at 20 µM; AID 652029; shares compounds with LYPLA2 counter; rhLYPLA2 in mouse brain proteome, gel ABPP FP-Rh; 150 compounds, 30% hits;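 active means inhibition of LYPLA2 enzyme probe labeling above about 50%, limit read from the data; inactive means inhibition below that limit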;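 further: loss of FP-Rh probe labeling of the LYPLA2 gel band measured as band density; 0% = DMSO only control band and 100% = blank gel background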
# The depositor's hits bear a star; nt = no result shown. The list is not random: actives were taken first. Their share in the collection is about 1.8%.
SMILES,GSTO1 inh,LYPLA2 counter,PAD4 FP inh,LYPLA1 inh,Fam108B counter,PME-1 inh,LYPLA2 confirm,others
COc1ccccc1C(=O)NC(=S)Nc1ccc(N2CCN(C(=O)c3ccco3)CC2)cc1,-22,27*,-1,2,1,5,26,
O=C(NC(=S)N1CCN(c2ccc(C(F)(F)F)cc2[N+](=O)[O-])CC1)c1cccs1,6,36*,0,-1,3,-5,30*,
COc1ccc(Oc2ccc(N/C=C3\CCCC3=O)cc2)cc1,-6,39*,-1,7,1,10,37*,
CN(C(=O)c1ccc(NC(=O)Cc2ccc(NC(=O)C3CCCN(C(=O)c4ccccc4)C3)cc2)cc1)C1CC1 (stereo unspecified),nt,63*,7,3,nt,1,60*,LYPLA2 gel ABPP=34
Cc1ncc([N+](=O)[O-])n1CC(=O)Nc1ccc(F)cc1,3,33*,3,-3,1,-2,38*,
C#CCOCCOCCOCCNc1nc(N2CCN(C(=O)CCCCCCCCCCNC(=O)Cn3cc(C[C@@H](C)O)nn3)CC2)nc(N2CCN(C(=O)CCCCCCCCCCNC(=O)[C@@H]([C@H](C)CC)n3cc(CCCCCN)nn3)CC2)n1,4,31*,0,0,-2,0,28*,
COc1cc(/C=C(/C#N)c2ccccc2)ccc1Oc1ccc([N+](=O)[O-])cn1,-11,31*,0,-6,-3,1,31*,
Cc1ccc(N/C=C(\C#N)c2ccc(OCCCF)cc2)cc1,6,65*,4,-2,0,13,75*,LYPLA2 gel ABPP=52*
COC(=O)c1nnn(-c2nonc2N)c1CN1CCCC1,-4,3,-5,-1,-2,-1,nt,
O=C(c1ccc(OC2CCN(CCc3ccccc3)CC2)cc1)N1CCCC(CCCO)C1 (stereo unspecified),-1,65*,-2,7,2,0,51*,LYPLA2 gel ABPP=12
CC(=O)N(Cc1c(C)nn(-c2ccccc2)c1Cl)c1ccc(Cl)cc1,6,3,4,0,-1,-3,nt,
CCCC(=O)N(Cc1cccnc1)c1nc2c(OC)ccc(Cl)c2s1,6,-4,-1,-4,5,5,nt,
O=C(O)C1=NN(c2ccccc2)C(=O)CC1,6,3,-6,5,0,-3,nt,
COc1cc(/C=C2/NC(=O)N(Cc3ccccc3F)C2=O)ccc1Oc1ccc([N+](=O)[O-])cn1,0,62*,2,-2,-7,8,72*,
CCN1CCc2c(sc(NC(=O)c3ccc(S(=O)(=O)N(CC)c4ccccc4)cc3)c2C(N)=O)C1,-5,3,4,-1,-5,1,nt,
COc1cc(/C=N/NC(=O)Nc2ccccc2)ccc1OC(C)=O,2,5,-1,4,7,3,nt,
CCCCCCOc1ccc(OC(=O)c2ccncc2)cc1,7,47*,-2,8,-6,-6,56*,
O=C(O)c1ccc(-c2nc(-c3ccc(Cl)cc3Cl)cs2)cc1,1,-6,-2,-4,-3,2,nt,
O=C(c1ccc(Cl)cc1)N1CCC(O)(CSc2ccc(Cl)cc2)CC1,12,33*,4,2,-1,-4,29*,
Nc1ccccc1C(=O)NCCCN1CCOCC1,3,-3,-2,2,-2,0,nt,
O=C(Nc1ccc(N2CCOCC2)cc1)c1ccc2nc(-c3ccco3)c(-c3ccco3)nc2c1,0,-3,-2,-5,-6,-1,nt,
O=C(NCCc1ccc(OC(F)F)cc1)C1CC(=O)N(c2ccc3c(c2)OCCO3)C1 (stereo unspecified),nt,-1,-3,2,nt,3,nt,
COc1cccc(C2CC(c3ccccc3Cl)n3ncnc3N2)c1 (stereo unspecified),9,3,3,-4,-5,-4,nt,
CCCS(=O)(=O)N1CCCC(C(=O)Oc2ccc(Cl)cc2)C1 (stereo unspecified),-2,9,-4,3,2,4,nt,
CC(CCc1ccccc1)NC(=O)CN1CCOc2ccccc21 (stereo unspecified),6,4,1,5,2,5,nt,
SMILES,GSTO1 inh,LYPLA2 counter,PAD4 FP inh,LYPLA1 inh,Fam108B counter,PME-1 inh,LYPLA2 confirm,others
O=c1[nH][nH]c(C(F)(F)F)c1C=Nc1ccccc1,7,1,-4,2,2,4,nt,
CNC(=S)Nc1ccc(N2CCN(c3ccc(C(F)(F)F)cn3)CC2)nc1,-6,54*,-3,8,1,2,65*,LYPLA2 gel ABPP=19
CC(=O)c1ccc(CCCCCCCCCC(=O)O)s1,5,59*,0,3,0,-3,57*,LYPLA2 gel ABPP=18
CC(=O)c1ccc(S(=O)(=O)N2CCN(C)CC2)cc1,11,5,-5,-1,0,2,nt,
Cc1ccc(S(=O)(=O)N(C)CC(=O)O/N=C(\N)c2ccc([N+](=O)[O-])cc2)cc1,-2,67*,2,7,-5,-10,58*,LYPLA2 gel ABPP=0
O=c1[nH][nH]c(-c2ccccc2O)c1C(C[N+](=O)[O-])c1ccccc1 (stereo unspecified),29,1,-8,1,1,-2,nt,
COCCNC(=O)c1c[nH]c2ccc(S(=O)(=O)N(C)c3ccc(C)c(C)c3)cc2c1=O,-12,-4,3,-7,-6,-4,nt,
C=CCn1c(SCc2ccc(C(=O)O)cc2)nc2sc(C)c(C)c2c1=O,-1,43*,-3,-1,-1,-3,37*,
O=C(NCCN1CCN(c2cccc(Cl)c2)CC1)Nc1ccccc1,9,12,-1,4,1,7,nt,
COCCn1c(=O)[nH]c2cc(C(=O)NCCc3ccc(S(N)(=O)=O)cc3)ccc2c1=O,4,-4,-1,-1,-4,0,nt,
COc1ccc(CC2CC(=O)N(c3ccc(C)cc3)C2=O)cc1 (stereo unspecified),-2,4,3,4,2,-2,nt,
Cc1ccc[n+](CC(=O)Nc2cccc([N+](=O)[O-])c2)c1,2,0,2,2,0,4,nt,
O=C(Nc1ccc(N2CCN(C(=O)c3ccco3)CC2)c(Cl)c1)c1c(F)c(F)c(F)c(F)c1F,4,62*,-4,1,-9,-4,64*,LYPLA2 gel ABPP=50*
O=C(CN1C(=O)CSc2ncccc21)Nc1cccc(Cl)c1,-2,62*,-2,-3,-5,-4,67*,LYPLA2 gel ABPP=46
Cc1ccc(C)n1CCN1CCN(C(=O)CC#N)CC1,17,3,-4,0,-1,-1,nt,
CCCCn1nc(C(=O)NCC(c2cccs2)N2CCOCC2)c2ccccc2c1=O (stereo unspecified),nt,10,-1,-4,nt,-1,nt,
O=Cc1ccccc1-n1cccn1,1,-2,-9,0,2,-6,nt,

# Screening results (PubChem BioAssay)
